Where “and” joins values, the source holds several entries; their conditions need not be identical. Equal values may be shown once. About 1,000 (0.32%) of roughly 310,000 compounds were called active. A selection follows. Potency and affinity values are given separately. Values without a mark were called inactive. How the calls were made is not given here.

A short description of the experiment: Inhibition of PhoP regulon, Salmonella typhi GFP reporter cells, confirmation, 4 h (AID 1850).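 Further: 0% = induced wells with vehicle and 100% = uninduced wells.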 The note with it: Salmonella Typhi PhoP-promoter GFP reporter, fluorescence, at 50 µM, active compounds read high.
Broadly, the inhibition is the drop in the measured response relative to a control, in per cent. As to `Cc1sc(NC(=O)C2=COCCO2)nc1-c1ccc(F)cc1`, the inhibition was -5.87%.
With `O=C1CSC(c2ccc3c(c2)OCO3)N1c1ccc(Oc2ccccc2)cc1` (stereo unspecified) the figure was 7.07%; with `Fc1ccc(CSc2ccc(-c3ccco3)nn2)cc1`, 6.93%; with `c1ccc(CSc2ccc(-c3ccco3)nn2)cc1`, 9.52%.
For `C[C@]12CCC(=O)C=C1CC[C@@H]1C2CC[C@]2(C)C(=O)CCC12` (stereo partly specified), the inhibition was -12.1%.
For `O=[N+]([O-])c1ccc(N/N=C/c2ccccc2)c(F)c1`, the inhibition was -8.42%.
The result for `O=C(CCc1nnc(Cc2ccc(-c3ccccc3)cc2)o1)NCCc1cccnc1` reads -5.62%; that for `O=C(Oc1ccc(Cl)c2cccnc12)c1cccc([N+](=O)[O-])c1`, -4.89%; that for `O=C(Oc1cccc2cccnc12)c1cccc([N+](=O)[O-])c1`, 1.2%.
With `O=C(Oc1c(Cl)cc(Cl)c2cccnc12)c1cccs1` the figure was 13.7%.
The result for `O=C(Oc1ccc(Cl)c2cccnc12)c1ccco1` reads -5.73%; that for `O=C(Nc1cccc(Cl)c1)c1ccc(=O)[nH]n1`, 12.7%; that for `CC1CCC(NC(=O)c2nn(C)c3c2CS(=O)(=O)c2ccccc2-3)CC1` (stereo unspecified), 5.03%.
Consider `COc1cccc(C(=O)NNC(=O)Cc2ccc(Cl)cc2)c1`, for which the inhibition is -3.92%.
Regarding `CSCCC(N=C(NS(=O)(=O)c1ccc(C)cc1)c1ccccc1)C(=O)O` (stereo unspecified), the inhibition was -3.75%.
With `CCC(C)(C)NC(=O)CN(C(=O)c1snc(C(N)=O)c1N)c1ccc2nc(C)sc2c1`, the inhibition is -5.66%.
For the compound `O=C(CCN1C(=O)C2C3C=CC(C3)C2C1=O)N1CCN(c2ccccc2F)CC1` (stereo unspecified), the inhibition was 18.6%.
With `COC(=O)CSc1nc2nc(-c3cccs3)cc(C(F)(F)F)c2c(=O)[nH]1` the figure was -1.37%; with `CNC(=O)c1cc2c(cn1)[nH]c1ccccc12`, 3.35%.
The result for `CCOC(=O)c1cc2c(cn1)[nH]c1ccccc12` reads 9.76% and 5.1%; that for `CCOC(=O)CCC(=O)Nc1ccc(S(=O)(=O)Nc2cc(OC)nc(OC)n2)cc1`, -6.86%; that for `Cc1cc(C)c2c3c(sc2n1)C(=O)N(C)CC(=O)N3`, -4.13%.
For the compound `C/C(N)=C(/C#N)C(=O)COC(=O)CCC1CCCC1`, the inhibition was 0.41%.
With `N#CCC(=O)Nc1ccc(C(=O)N2CCN(c3ccccn3)CC2)cc1` the figure was 14.2%.
With `CN(C)c1ccc(CN(Cc2ccco2)C(=O)c2ccco2)cc1` the figure was -2.38%; with `CS(=O)(=O)N1CCC(Oc2ccccc2C(=O)NC2CCCCCC2)CC1`, -17.3%.
